This note sets out measurements from article PMC4336329 (PLoS ONE, 2015).

Structures are written as SMILES. About 2,200 (0.71%) of roughly 310,000 compounds showed an effect of 50% or more. The effect is printed as a negative number. The sample holds strong results, similar compounds and a random draw of the others, so the mix is not that of the screen.

In this assay the target is human ether-à-go-go-related gene (hERG) potassium channel (human, UniProt Q12809). As to the kind of experiment: primary screen, population patch clamp on CHO cells stably expressing hERG; higher = less effect of the substance.
human ether-à-go-go-related gene (hERG) potassium channel, sequence (Q12809 whole entry, looked up): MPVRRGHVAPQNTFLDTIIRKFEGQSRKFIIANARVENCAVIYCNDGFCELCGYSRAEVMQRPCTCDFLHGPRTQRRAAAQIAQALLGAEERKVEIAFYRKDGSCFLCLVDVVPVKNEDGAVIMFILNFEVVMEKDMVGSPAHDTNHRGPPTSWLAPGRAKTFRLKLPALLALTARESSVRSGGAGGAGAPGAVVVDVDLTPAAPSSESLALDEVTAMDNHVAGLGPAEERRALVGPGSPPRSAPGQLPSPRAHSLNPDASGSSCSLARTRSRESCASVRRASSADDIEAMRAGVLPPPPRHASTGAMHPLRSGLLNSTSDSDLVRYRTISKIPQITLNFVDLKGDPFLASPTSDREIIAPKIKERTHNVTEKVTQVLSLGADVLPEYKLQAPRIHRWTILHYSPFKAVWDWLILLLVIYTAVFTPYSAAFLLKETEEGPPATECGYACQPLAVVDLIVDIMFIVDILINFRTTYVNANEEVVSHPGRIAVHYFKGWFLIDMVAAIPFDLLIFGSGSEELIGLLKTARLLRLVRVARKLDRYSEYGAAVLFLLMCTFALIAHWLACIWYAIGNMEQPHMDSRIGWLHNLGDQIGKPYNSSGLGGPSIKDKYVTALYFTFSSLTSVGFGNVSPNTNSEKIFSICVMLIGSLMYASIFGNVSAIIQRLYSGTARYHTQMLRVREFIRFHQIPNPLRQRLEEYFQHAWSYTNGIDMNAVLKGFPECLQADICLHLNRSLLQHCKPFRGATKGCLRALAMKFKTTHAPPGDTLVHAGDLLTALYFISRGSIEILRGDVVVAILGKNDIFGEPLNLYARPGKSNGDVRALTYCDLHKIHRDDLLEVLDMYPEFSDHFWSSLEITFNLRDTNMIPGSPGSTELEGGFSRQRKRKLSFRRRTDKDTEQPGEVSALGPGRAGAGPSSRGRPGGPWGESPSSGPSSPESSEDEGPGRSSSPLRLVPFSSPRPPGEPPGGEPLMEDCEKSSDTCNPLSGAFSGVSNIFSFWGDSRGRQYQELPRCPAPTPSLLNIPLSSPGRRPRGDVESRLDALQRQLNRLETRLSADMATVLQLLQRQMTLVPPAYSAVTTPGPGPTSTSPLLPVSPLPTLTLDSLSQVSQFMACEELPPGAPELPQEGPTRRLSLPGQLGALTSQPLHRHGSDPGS
Turning to `O=C(Oc1cccc([N+](=O)[O-])c1)C1CCN(C(=O)c2ccc(F)cc2)CC1`, the “hERG current change (%, negative = inhibition) at 1uM” value came out at -3.31%.

For `CCCCNC(=O)C1CCCN(S(=O)(=O)c2ccc(S(=O)(=O)NCC(C)C)cc2)C1` (centres unmarked), the “hERG current change (%, negative = inhibition) at 1uM” value is -3.36%.

For `N=c1c(S(=O)(=O)c2ccc(Br)cc2)cc2c(=O)n3ccccc3nc2n1C1CCCCC1`, the “hERG current change (%, negative = inhibition) at 1uM” value was found to be 21.1%.

For `COc1ccc(Nc2nc(N3CCCCC3)nc3ccccc23)c(OC)c1`, the “hERG current change (%, negative = inhibition) at 1uM” value was -12.1%.

Consider `COc1ccc(-n2c(-c3ccc(Cl)cc3)c[n+]3c2CCCCC3)cc1.[Br-]`, for which the “hERG current change (%, negative = inhibition) at 1uM” value is recorded as 8.19%.

For the compound `Nc1nc(SCCC(F)=C(F)F)n[nH]1`, the “hERG current change (%, negative = inhibition) at 1uM” value is reported as 4.82%.

`CS(=O)(=O)c1ccc(S(=O)(=O)N2CCC(CO)(CCCc3ccccc3)CC2)cc1`: the “hERG current change (%, negative = inhibition) at 1uM” value is listed as 4.47%.

Take `COCCNC(=S)Nc1ccc2nc(N3CCN(C)CC3)cc(C)c2c1`: the “hERG current change (%, negative = inhibition) at 1uM” value is 9.02%.

As for `COc1ccc(CCN(C)C(=O)c2ccc(S(=O)(=O)Nc3ccccc3C)cc2)cc1OC`, the “hERG current change (%, negative = inhibition) at 1uM” value stood at 10.8%.

Take `Cc1cc(C)cc(Nc2nc3c(S(=O)(=O)c4ccccc4)nnn3c3ccccc23)c1`: the “hERG current change (%, negative = inhibition) at 1uM” value was found to be 11.3%.

Take `CCOC(=O)c1c(NC(=O)c2cc(CC(C)C)on2)sc(C(C)=O)c1C`: the “hERG current change (%, negative = inhibition) at 1uM” value was 12.5%.

Regarding `Cc1sc2nc(CN3CCCCC3)nc(Nc3ccc4c(c3)OCCO4)c2c1C`, the “hERG current change (%, negative = inhibition) at 1uM” value is listed as -89.2%.

Consider `O=C(CSc1ccccc1)Nc1nnc(COc2ccc(Cl)cc2)s1`, for which the “hERG current change (%, negative = inhibition) at 1uM” value amounted to 3.34%.

`CC1(C)CC(=O)c2cc(OCC(=O)NCCN3CCOCC3)ccc2O1`: the “hERG current change (%, negative = inhibition) at 1uM” value was 16.6%.

In the case of `COc1cccc2c1OCC(CN1CCN(Cc3ccccc3)C(CCO)C1)=C2` (centres unmarked), the “hERG current change (%, negative = inhibition) at 1uM” value is -4.17%.

For `COc1ccc(N2CCN(CC(O)c3c[nH]c4ccc(OC)cc34)CC2C)cc1` (centres unmarked), the “hERG current change (%, negative = inhibition) at 1uM” value was -50.6%.

Regarding `COc1ccc(CNC(=O)C2CSC(c3ccc(OC)cc3)N2C(C)=O)cc1` (centres unmarked), the “hERG current change (%, negative = inhibition) at 1uM” value is given as 5.4%.

Regarding `Fc1cccc(Cc2noc(CN3CCOCC3)n2)c1`, the “hERG current change (%, negative = inhibition) at 1uM” value came out at 10.8%.

`CCn1c(=O)c(C(=O)CN(C)Cc2cccc(OC)c2OC)c(N)n(Cc2ccccc2)c1=O`: the “hERG current change (%, negative = inhibition) at 1uM” value was determined as -18.3%.

In the case of `Cc1ccc(-c2ccc(/C=C3\SC(N4CCOCC4)=NC3=O)o2)cc1`, the “hERG current change (%, negative = inhibition) at 1uM” value is on record as -54.6%.

With `CC(C)(CO)CN1CCC(n2nccc2NC(=O)C2CCCC2)CC1`, the “hERG current change (%, negative = inhibition) at 1uM” value is 10.2%.

Take `CCOC(=O)C1(Cc2cccc(OC)c2)CCN(CC2CC=CCC2)CC1` (centres unmarked): the “hERG current change (%, negative = inhibition) at 1uM” value is given as -50.6%.

Turning to `O=C(COc1ccc2ccccc2c1)N1CCN(Cc2ccncc2)CC1.O=C(O)C(=O)O`, the “hERG current change (%, negative = inhibition) at 1uM” value was -14.8%.
